# GCN5L2 inh: blocks human GCN5L2 histone acetyltransferase. GCN5L2 HAT assay, ThioGlo1 CoA-SH fluorescence. Potency, µM (series often up to 58.9 µM), for the others: at the top dose activity change, negative = inhibition, most hits filed as inhibitors. AID 504327. 390,000 tested, 0.21% active
# Target sequence (Q92830 whole entry, looked up): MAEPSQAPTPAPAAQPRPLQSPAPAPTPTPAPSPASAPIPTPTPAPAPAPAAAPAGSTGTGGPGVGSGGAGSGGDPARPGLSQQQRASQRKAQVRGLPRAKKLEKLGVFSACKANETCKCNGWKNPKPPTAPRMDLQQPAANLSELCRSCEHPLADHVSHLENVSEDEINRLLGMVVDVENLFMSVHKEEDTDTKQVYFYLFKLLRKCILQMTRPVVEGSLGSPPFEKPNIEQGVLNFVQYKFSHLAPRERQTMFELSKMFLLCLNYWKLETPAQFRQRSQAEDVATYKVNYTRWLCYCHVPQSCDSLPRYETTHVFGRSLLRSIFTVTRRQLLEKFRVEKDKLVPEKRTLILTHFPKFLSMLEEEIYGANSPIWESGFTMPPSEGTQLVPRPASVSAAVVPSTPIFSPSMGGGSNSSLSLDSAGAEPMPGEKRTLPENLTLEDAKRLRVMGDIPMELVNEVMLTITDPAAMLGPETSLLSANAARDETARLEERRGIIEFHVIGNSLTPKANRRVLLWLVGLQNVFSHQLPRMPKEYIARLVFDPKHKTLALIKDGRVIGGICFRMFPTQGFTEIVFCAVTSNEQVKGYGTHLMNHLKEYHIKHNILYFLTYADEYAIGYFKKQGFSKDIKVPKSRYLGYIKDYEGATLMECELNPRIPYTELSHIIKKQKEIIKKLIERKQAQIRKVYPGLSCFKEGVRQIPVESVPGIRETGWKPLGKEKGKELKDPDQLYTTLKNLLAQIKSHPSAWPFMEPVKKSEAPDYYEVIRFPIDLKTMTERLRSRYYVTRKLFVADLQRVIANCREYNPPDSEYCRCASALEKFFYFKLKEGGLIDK
#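 GCN5L2 (20nM final) in 50mM HEPES, 0.1mM EDTA pH 7.5, 0.01% Tween-20 was preincubated 15 min at room temperature with compound, then given ThioGlo1 (50uM), H3(1-25) peptide (75uM) and acetyl-CoA (70uM); CoA-thiol fluorescence (Ex340/Em540) was read at 0 and 20 min.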
# TrxR1 inh: inhibitors of rat thioredoxin reductase 1. Potency, µM (top dose mostly 114 µM), inactives show at the highest dose activity change, negative = inhibition, most hits filed as inhibitors. O89049. 390,000 tested, 1% active. recombinant rTrxR1, NADPH fluorescence consumption, selenite substrate; further: nearly all actives have a fitted effect of over 65% in size
#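 Rat TrxR1 (90 nM in the dispensed reagent) was pre-reduced with 400 uM NADPH for 5 min at room temperature, then incubated with compound for 15 min. After 400 uM selenite was added, NADPH fluorescence (Ex 340/Em 450 nm) was followed for 8 min.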
# VDR inhibitor: inhibitors of human vitamin D receptor; P11473; Potency, µM, for the others: max response, negative = inhibition, most hits filed as inhibitors; 400,000 tested, 0.93% active; VDR-SRC2-3 peptide fluorescence polarization, 2 h
#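 Signal is fluorescence polarization, reporting how far test compounds block the interaction of VDR with the SRC2-3 coregulator peptide after a 2 h room-temperature incubation.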
# TrxR1 substrate: is turned over as a substrate by rat TrxR1. 390,000 tested, 0.01% active. purified TrxR1 substrate turnover, NADPH consumption readout. O89049. Potency, µM (series often up to 114 µM), inactives show at the highest dose activity change, negative = substrate turnover; further: nearly all actives have a fitted effect of over 50% in size
#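 Rat TrxR1, dispensed at 90 nM, was prereduced with 400 uM NADPH (final) for 5 min at ~22 deg C, then incubated with compound 15 min before 400 uM selenite. A first-read NADPH fluorescence drop versus no-compound background flagged substrates.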
# Active calls of the source: *; ? = inconclusive; / = not tested or not shown; ! = repeats disagree; [ ] = another dose, or the depositor's remark. Shown are actives, neighbours in structure and some others; about 1.8% of the full set was active somewhere. The call rests on the fitted dose curve; in most records, active means well fitted curve in the direction sought with a large enough effect; inconclusive means small, poorly fitted or top-dose-only effect, or another doubt; inactive means no such curve, though single readings can be large; an effect the other way counts as inactive or inconclusive. On the % scale 0 is the no-effect control and ±100 the full control effect; potency means the concentration at half of the fitted maximal effect.
SMILES,GCN5L2 inh,TrxR1 inh,VDR inhibitor,TrxR1 substrate
Cn1c(N)c(C(=O)COC(=O)c2cc(-c3ccco3)nc3ccccc23)c(=O)n(Cc2ccccc2)c1=O,-27%,/,/,/
COc1ccccc1-c1nc(S(=O)(=O)c2ccccc2)c(N2CCCCC2)o1,-7%,0.89µM*,?,7%
N#Cc1sc(=O)[nH]c1Cl,/,27%,79µM*,6%
O=C(CCS(=O)(=O)c1ccccc1)N(CCCN1CCOCC1)c1nc2ccccc2s1,-1%,14µM*,?,-1%
Cc1ccc(NC(=O)Cn2sc3nc(C)cc(C)c3c2=O)c(Cl)c1,28µM*,-26%,?,-12%
O=C(C(Cl)c1ccccc1)N1CCCC1 (configuration not stated),0%,20µM*,-22%,6%[57.1 µM]
O=C(Nc1ccc(N2CCOCC2)nc1N1CCOCC1)c1cccc(C(F)(F)F)c1,-8%,11%[57.1 µM],-21%,8%[57.1 µM]
O=[N+]([O-])c1ccc(S(=O)Cc2ccccc2)c([N+](=O)[O-])c1 (configuration not stated),/,?,?,13%[57.1 µM]
Cc1cc(N)cc(C)c1-c1c(Br)cc(N)cc1Br,/,-5%,4%,-7%
O=C(Nc1ccccc1F)c1cnn2c1NC(=C1CC1)C=C2C(F)F,/,11%,/,1%
CCN(N=O)c1ccc(/C=C/c2ccnc3ccccc23)cc1,/,11%,/,-7%
O=C(/C=C/c1cccc([N+](=O)[O-])c1)c1ccc([N+](=O)[O-])o1,/,1.1µM*,2.8µM*,-5%
C=CCOC(=O)C(=O)/C=C/c1csc2ccccc12,-1%,?,45µM*,5%
Nc1ccc(/C=C/C(=O)c2cccs2)cc1,-3%,-9%,-13%,2%[57.1 µM]
C(=Nc1cnc2ccccc2c1)c1ccnc2ccccc12,/,12%,/,91%
COc1ccc(C2=CC(=O)C=CC2=O)cc1,13µM*,/,/,/
Cc1ccccc1CS(=O)(=O)Cc1ccc(C(=O)NCc2ccco2)o1,?,79µM*,-1%,-5%
O=C(CSc1nc2nc(-c3cccs3)cc(C(F)(F)F)c2c(=O)[nH]1)C(F)(F)F,?,35µM*,?,609%
N#Cc1ccc(CN2CCC3(CC2)CCN(C(=O)c2cc(C(F)(F)F)cc(C(F)(F)F)c2)CC3)cc1,-1%,/,?,/
CCN(CC)S(=O)(=O)c1ccc(-c2csc(C)n2)cc1,-2%,38%,22µM*,-3%
CCOc1ccccc1C1CC(=O)NC(C)=C1C(=O)OCc1ccc(C)cc1 (configuration not stated),-18%,5%,-12%,-10%
O=C(Nc1sc2c(c1C(=O)Nc1cccc(Cl)c1)CCCC2)c1cccs1,?,4%,25µM*,3%
CNC(=O)COC(=O)c1cc(-c2ccco2)nc2ccccc12,-27%,10µM*,?,1%[57.1 µM]
O=C(c1ccccc1F)N1c2nc(-c3ccco3)nn2C2(CCCCC2)[C@@H]2CCCC[C@@H]21,-17%,25µM*,-23%,-3%
Cc1ccccc1Nc1c(-c2ccc(Cl)s2)nc2ccccn12,/,-8%,-9%,5%
SMILES,GCN5L2 inh,TrxR1 inh,VDR inhibitor,TrxR1 substrate
Cc1cccc(NS(=O)(=O)c2nnc(NC(=O)c3cccc(C)c3)s2)c1,4%,18%,-9%,-4%
CCN(CC(=O)Nc1ccc(NC(C)=O)cc1)Cc1c(O)ccc2cc(Br)ccc12,-9%,6.3µM*,?,0%[57.1 µM]
C=C1C=C(C(F)F)n2ncc(C(=O)NCc3ccccc3OC)c2N1,/,7%,/,4%
COc1ccc(-c2cc(=O)c3c(OC)c(OC)c(OC)cc3o2)cc1OC,?,/,-1%,/
C=C1C(=O)O[C@@H]2[C@H]3O[C@]3(C)CC/C=C(\C)CC[C@@H]12,-3%,56µM*,22µM*!,1%
O=C(CC(c1ccco1)S(=O)(=O)c1ccccc1)c1ccc(F)cc1 (configuration not stated),-19%,50µM*,-18%,8%
O=C(N/N=C/c1ccc(N2CCCCC2)o1)c1ccccc1[N+](=O)[O-],-11%,10µM*,40µM*,-2%
CC(C)CCSc1cc(NCCO)c([N+](=O)[O-])c2nonc12,-20%,3.5µM*,-10%,5%[57.1 µM]
CCN(CC)c1ccc(C2C(C(N)=O)=C(C)Nc3nc(SCc4ccccc4Cl)nn32)cc1 (configuration not stated),1%,17%,-1%,6%
CC1CCCCC1NC(=O)COC(=O)c1c2c(nc3ccccc13)/C(=C\c1ccco1)CC2 (configuration not stated),/,14µM*,1%,-2%
COc1cc2c(cc1OC)[C@@H]1C(=O)c3ccc4c(c3O[C@@H]1CO2)C=CC(C)(C)O4,35%[0.501 µM],/,-17%,/
CC(=O)OCCCNc1cc(Sc2ccc(Cl)cc2)c2nonc2c1[N+](=O)[O-],7%,3.2µM*,10µM*,-14%
COc1ccc(CCNC(=O)Cn2c(C)c3cnn(-c4ccccc4)c(=O)c3c2C)cc1OC,-12%,-5%,11%,-4%
Cc1ccc(CN(C)C(=O)c2ccc3c(c2)NC(=O)CS3)o1,1%,18µM*,-8%,-2%
CC(C)(C)n1ncc2c(=O)n(Cc3cc(Cl)ccc3Cl)cnc21,/,3%,/,-3%
CC(=O)OCCN(C)c1cc(SC(C)C)c2nonc2c1[N+](=O)[O-],-12%,3.2µM*,?,9%[57.1 µM]
O=C1NC(=S)NC1=Cc1ccco1,/,7.9µM*,28µM*,-10%
COC(=O)Cn1c(C)nc([N+](=O)[O-])c1Br,3%,16µM*,-13%,9%[57.1 µM]
O=C(CS(=O)c1ccccc1[N+](=O)[O-])Oc1ccc(Br)cc1 (configuration not stated),0%,?,?,-3%
CC[C@@H](C)[C@H](NS(=O)(=O)c1cccc2ccccc12)C(=O)N[C@H](C=O)Cc1c[nH]c2ccccc12,-7%,/,32µM*,/
CCOC(=O)c1cc(C#N)c(=S)[nH]c1C,-11%,7.9µM*,-21%,-7%
O=C(O)c1ccc(-c2ncc[nH]2)cc1,1%,27%[57.1 µM],45µM*,94%[57.1 µM]
O=C1CCC(=O)N1c1ccccc1-c1ccccc1,-3%,-6%,16%,0%
Cc1nc([N+](=O)[O-])cn1CC(=O)c1ccc2c(c1)OCCCO2,/,7%,/,2%
Cc1ccc(CNC(=O)CCS(=O)(=O)c2cccc3nonc23)cc1,1%,56µM*,1%,-8%
SMILES,GCN5L2 inh,TrxR1 inh,VDR inhibitor,TrxR1 substrate
O=[N+]([O-])c1ccc(O/N=[N+](\[O-])N2CCN(c3ncccn3)CC2)c([N+](=O)[O-])c1,/,14µM*,/,10%[0.457 µM]
COC1=CC(=O)C(O)=C/C1=C\C=C\c1ccccc1,-15%,/,2.8µM*,/
Cc1cc(Cl)n2c(nc3cc(F)c(F)cc32)c1C#N,-8%,6.3µM*,16µM*,2%[57.1 µM]
COC(=O)c1ccccc1NC(=O)CSc1nc(C)cc(C)n1,-1%,5%[57.1 µM],18%,4%[57.1 µM]
CC(C)C(NS(=O)(=O)c1ccc2c(c1)OCCCO2)C(=O)O (configuration not stated),2%,-8%,45µM*,-5%
Cc1ccc(C(=O)OCC(=O)c2cc(C)n(CC3CCCO3)c2C)cc1 (configuration not stated),-8%,14%[57.1 µM],-4%,4%[57.1 µM]
Cc1cccc(CNC(=O)c2cnc3c(-c4cccc(C)c4)c(C)nn3c2C)c1,-7%,5%[57.1 µM],0%,-2%[57.1 µM]
COc1ccc(F)c(Cn2cnc3c(cnn3C(C)(C)C)c2=O)c1Cl,/,12%,/,5%
Cn1c(-c2ccc(C#N)cc2)c(C#Cc2ccccc2)c2ccccc21,/,?,1%,128%
